In PubChem BioAssay:
Results filed as inconclusive are left out. Active and inactive are the calls of the source.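 How the source made its calls, unless noted: active means normalized viability below 100% at a tested concentration; inactive means the rest.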

Experiments:
[1] = viability loss in pontine glioma line – cell-based, SU-DIPG-XVII, MIPE5.0, CellTiter-Glo, qHTS, dose response (AID 1347060; cut-off not given, nearly all actives have AC50 up to about 26 µM;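 on AC50: cells exposed to compound for 48 hours before viability readout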); conditions: CellTiter-Glo ATP luminescence
[2] = viability loss in pontine glioma line – cell-based, SU-DIPG-XIII, MIPE4.0, CellTiter-Glo, qHTS, dose response (AID 1347061; cut-off not given, nearly all actives have AC50 up to about 37 µM;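 further: cells exposed to compound for 48 hours before readout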); conditions: CellTiter-Glo ATP luminescence
[3] = viability loss in pontine glioma line – cell-based, JHH-DIPG-1, MIPE4.0, CellTiter-Glo, qHTS, dose response (AID 1347062; cut-off not given, nearly all actives have AC50 up to about 27 µM;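 on AC50: cells exposed to compound for two days before readout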); conditions: JHH-DIPG-1 viability, CellTiter-Glo ATP luminescence
[4] = viability loss in pontine glioma line – cell-based, SU-DIPG-XIII, MIPE5.0, CellTiter-Glo, qHTS, dose response (AID 1347064; cut-off not given, nearly all actives have AC50 up to about 23 µM;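 on AC50: cells exposed to compound for 48 hours before the viability read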); conditions: CellTiter-Glo ATP luminescence
[5] = growth inhibition of DIPG cells – cell-based, MIPE4.0 library, CellTiter-Glo luminescence, qHTS (AID 1347066; cut-off not given, nearly all actives have AC50 up to about 30 µM;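 further: cells exposed to compound for 48 hours before readout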); conditions: SU-DIPG-VI viability, CellTiter-Glo ATP luminescence
[6] = JHH-DIPG-1 glioma cell viability, MIPE5.0 library, CellTiter-Glo luminescence, qHTS (AID 1347067; cut-off not given, nearly all actives have AC50 up to about 26 µM;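 further: cells exposed to compound for 48 hours before readout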); conditions: JHH-DIPG-1 glioma viability, CellTiter-Glo ATP luminescence
[7] = viability loss with induced miR-34 in A549 – imaging, A549 dox-inducible miR-34, nuclei and caspase counts, primary screen (AID 1347080;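 active means compounds whose cell count with miR-34 switched on is under 0.7 times the count with it off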); conditions: A549 miR-34 inducible, Hoechst nuclei count, 48 h
[8] = compounds altering HSF1 focus formation in cells – imaging, Selleck Cancer Library (AID 1347162; in the data active means plate-normalised HSF1 focus index below about 0.46); conditions: human cells, HSF1 nuclear foci imaging, at 10 µM; SSMD: measured here: HSF1 foci SSMD mean; cell count: measured here: cell number; plate-normalised HSF1 focus index: stronger effect = lower value
[9] = MELAS cybrid and Rieske KO viability enhancers – cell-based, MELAS cybrids, Rieske KO mouse fibroblasts, CellTiter-Glo, primary screen (AID 1508586;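 active means mean z-score across replicates of 1.96 or higher in either the MELAS or the Rieske mutant cell line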;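 further: z relative to plate mean and SD of compound and empty wells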); conditions: low glucose
[10] = drug combination growth inhibition, ovarian cancer – cell-based, oncology-focused library, rucaparib conditional, profiling panel (AID 1508598); conditions: patient-derived ovarian cancer cells, CellTiter-Glo viability, 144 h, stronger effect = lower value
[11] = growth inhibition of DIPG cells – cell-based, MIPE5.0 library, qHTS (AID 1347068; cut-off not given, nearly all actives have IC50 up to about 30 µM;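 on IC50: cells exposed to compound for 48 hours before viability readout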); conditions: SU-DIPG-XXV viability
[12] = viability loss in pontine glioma line – cell-based, SU-DIPG-IV, MIPE4.0, CellTiter-Glo, qHTS, dose response (AID 1347063; cut-off not given, nearly all actives have AC50 up to about 30 µM;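 further: compound exposure lasted 48 hours before the viability readout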); conditions: CellTiter-Glo ATP luminescence
[13] = viability loss in pontine glioma line – cell-based, SU-DIPG-XXV, MIPE5.0, CellTiter-Glo, qHTS, dose response (AID 1347065; cut-off not given, nearly all actives have AC50 up to about 26 µM;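 further: cells exposed to compound for 48 hours before ATP readout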); conditions: CellTiter-Glo ATP luminescence
[14] = stronger effect = lower value, cell number ratio, induced over uninduced
[15] = measured here: relative caspase fold change +Dox/-Dox
[16] = measured here: total cells with miR-34 induction, stronger effect = lower value
[17] = measured here: total cells without miR-34 induction
[18] = MELAS cybrid survival, CellTiter-Glo 48 h, stronger effect = higher value
[19] = Rieske KO mouse fibroblast survival, CellTiter-Glo 72 h
[20] = at 0.000305 µM, OCI-C5x cells, with rucaparib 10 µM, 100% = cells with rucaparib alone
[21] = at 0.000305 µM, OCI-C5x cells, without rucaparib
[22] = at 0.000305 µM, OCI-P5x cells, with rucaparib 20 µM, 100% = cells with rucaparib alone
[23] = at 0.000305 µM, OCI-P5x cells, without rucaparib
[24] = at 0.00122 µM, OCI-C5x cells, with rucaparib 10 µM, 100% = cells with rucaparib alone
[25] = at 0.00122 µM, OCI-C5x cells, without rucaparib
[26] = at 0.00122 µM, OCI-P5x cells, with rucaparib 20 µM, 100% = cells with rucaparib alone
[27] = at 0.00122 µM, OCI-P5x cells, without rucaparib
[28] = at 0.00488 µM, OCI-C5x cells, with rucaparib 10 µM, 100% = cells with rucaparib alone
[29] = at 0.00488 µM, OCI-C5x cells, without rucaparib
[30] = at 0.00488 µM, OCI-P5x cells, with rucaparib 20 µM, 100% = cells with rucaparib alone
[31] = at 0.00488 µM, OCI-P5x cells, without rucaparib
[32] = at 0.0195 µM, OCI-C5x cells, with rucaparib 10 µM, 100% = cells with rucaparib alone
[33] = at 0.0195 µM, OCI-C5x cells, without rucaparib
[34] = at 0.0195 µM, OCI-P5x cells, with rucaparib 20 µM, 100% = cells with rucaparib alone
[35] = at 0.0195 µM, OCI-P5x cells, without rucaparib
[36] = at 0.0781 µM, OCI-C5x cells, with rucaparib 10 µM, 100% = cells with rucaparib alone
[37] = at 0.0781 µM, OCI-C5x cells, without rucaparib
[38] = at 0.0781 µM, OCI-P5x cells, with rucaparib 20 µM, 100% = cells with rucaparib alone
[39] = at 0.0781 µM, OCI-P5x cells, without rucaparib
[40] = at 0.313 µM, OCI-C5x cells, with rucaparib 10 µM, 100% = cells with rucaparib alone
[41] = at 0.313 µM, OCI-C5x cells, without rucaparib
[42] = at 0.313 µM, OCI-P5x cells, with rucaparib 20 µM, 100% = cells with rucaparib alone
[43] = at 0.313 µM, OCI-P5x cells, without rucaparib
[44] = at 1.25 µM, OCI-C5x cells, with rucaparib 10 µM, 100% = cells with rucaparib alone
[45] = at 1.25 µM, OCI-C5x cells, without rucaparib
[46] = at 1.25 µM, OCI-P5x cells, with rucaparib 20 µM, 100% = cells with rucaparib alone
[47] = at 1.25 µM, OCI-P5x cells, without rucaparib
[48] = at 5 µM, OCI-C5x cells, with rucaparib 10 µM, 100% = cells with rucaparib alone
[49] = at 5 µM, OCI-C5x cells, without rucaparib
[50] = at 5 µM, OCI-P5x cells, with rucaparib 20 µM, 100% = cells with rucaparib alone
[51] = at 5 µM, OCI-P5x cells, without rucaparib

O=C(O)CCC1CCC(c2cc(F)ccc2F)(S(=O)(=O)c2ccc(Cl)cc2)CC1 (stereo unspecified)
10200: cell count [7, 17]
0.588: fold change [7, 15]
active: AC50 [2] 18.7 µM | AC50 [3] 16.6 µM | AC50 [5] 6.62 µM | viability [10, 39] 93.6% | viability [10, 42] 99.9% | viability [10, 43] 89.3% | viability [10, 46] 94.5% | viability [10, 47] 87.7% | viability [10, 50] 84.8% | viability [10, 51] 76.9%
inactive: outcome [1] | outcome [4] | outcome [6] | fold change [7, 14] 0.867 | plate-normalised HSF1 focus index [8] 1.09 | z-score [9, 18] -0.308 | viability [10, 20] 114% | viability [10, 21] 121% | viability [10, 22] 110% | viability [10, 23] 108% | viability [10, 24] 123% | viability [10, 25] 121% | viability [10, 26] 113% | viability [10, 27] 102% | viability [10, 28] 110% | viability [10, 29] 120% | viability [10, 30] 107% | viability [10, 31] 105% | viability [10, 32] 115% | viability [10, 33] 104% | viability [10, 34] 104% | viability [10, 35] 104% | viability [10, 36] 108% | viability [10, 37] 112% | viability [10, 38] 102% | viability [10, 40] 113% | viability [10, 41] 113% | viability [10, 44] 113% | viability [10, 45] 109% | viability [10, 48] 114% | viability [10, 49] 107%
0.781: z-score [9, 19]
7050: cell count [8]
8810: cell count [7, 16]
1.51: SSMD [8]

O=C1CCCC2=C1C(c1[nH]ncc1Cl)N=C(Nc1nc3ccccc3o1)N2 (stereo unspecified)
inactive: outcome [1] | outcome [2] | outcome [3] | outcome [5] | outcome [6] | outcome [11]

CC(=O)Nc1ccc([C@H](C)C(=O)Nc2ncc(C(C)C)s2)cc1
active: AC50 [1] 0.934 µM | AC50 [2] 4.69 µM | AC50 [12] 2.64 µM | AC50 [4] 2.95 µM | AC50 [13] 1.86 µM | AC50 [6] 3.32 µM | IC50 [11] 2.95 µM

Cc1cc([C@@H](C)Nc2ccccc2C(=O)O)c2nc(N3CCOCC3)cc(=O)n2c1
active: AC50 [1] 16.6 µM | AC50 [2] 42.9 µM | AC50 [12] 12.1 µM | AC50 [4] 14.8 µM | AC50 [13] 14.8 µM | AC50 [5] 38.2 µM

CN(C)c1ccc(C2Nc3ccc4ccccc4c3C3=C2C(=O)CC(C)(C)C3)cc1Br (stereo unspecified)
inactive: outcome [1] | outcome [2] | outcome [3] | outcome [5] | outcome [6]

C[C@@]1(C(=O)Nc2ccc(F)nc2)CCCN1c1nc(Nc2cc(C3CC3)[nH]n2)c2cccn2n1
active: AC50 [1] 0.263 µM | AC50 [2] 7.43 µM | AC50 [12] 0.0833 µM | AC50 [4] 0.0209 µM | AC50 [13] 0.0132 µM | AC50 [6] 0.186 µM | IC50 [11] 0.0742 µM

C[C@]12CCC3=C4CCC(=O)C=C4CC[C@H]3[C@@H]1CC[C@@]2(O)CC#N
inactive: outcome [1] | outcome [2] | outcome [3] | outcome [13] | outcome [5] | outcome [6]

Cc1cnc(-c2cc(N3CCN(C(=O)CCS(C)(=O)=O)CC3)ncc2Cl)c(C)c1
0.28: z-score [9, 19]
10000: cell count [7, 17]
0.666: fold change [7, 15]
8550: cell count [7, 16]
inactive: outcome [1] | outcome [2] | outcome [12] | outcome [4] | outcome [13] | outcome [5] | outcome [6] | outcome [11] | fold change [7, 14] 0.856 | z-score [9, 18] -0.296

CC[C@H](NC(=O)[C@H](C)NC)C(=O)N1C[C@@H](O)C[C@H]1Cc1c(-c2[nH]c3cc(F)ccc3c2C[C@@H]2C[C@H](O)CN2C(=O)[C@H](CC)NC(=O)[C@H](C)NC)[nH]c2cc(F)ccc12
inactive: outcome [1] | outcome [2] | outcome [4] | outcome [13] | outcome [5] | outcome [6] | outcome [11]
active: AC50 [12] 0.0662 µM

Cc1ccc([C@@H]2O[C@H](CO)[C@@H](O)[C@H](O)[C@H]2O)cc1Cc1ccc(-c2ccc(F)cc2)s1
inactive: outcome [1] | outcome [2] | outcome [3] | outcome [4] | outcome [5] | plate-normalised HSF1 focus index [8] 1.01 | viability [10, 20] 120% | viability [10, 21] 109% | viability [10, 24] 120% | viability [10, 25] 120% | viability [10, 26] 109% | viability [10, 28] 115% | viability [10, 29] 118% | viability [10, 30] 108% | viability [10, 32] 105% | viability [10, 33] 108% | viability [10, 34] 108% | viability [10, 35] 103% | viability [10, 36] 114% | viability [10, 37] 128% | viability [10, 38] 109% | viability [10, 39] 102% | viability [10, 40] 117% | viability [10, 41] 122% | viability [10, 42] 114% | viability [10, 43] 110% | viability [10, 44] 119% | viability [10, 45] 122% | viability [10, 46] 109% | viability [10, 47] 108% | viability [10, 48] 117% | viability [10, 49] 129% | viability [10, 50] 105% | viability [10, 51] 115%
7420: cell count [8]
0.238: SSMD [8]
active: viability [10, 22] 98.8% | viability [10, 23] 97.6% | viability [10, 27] 93.8% | viability [10, 31] 99.4%
